Results reported in PubChem BioAssay AID1159580 (chemical genetic matrix, 2015).
Out of some 5,500 compounds screened, about 2,000 (36%) were called active. About 18% were inconclusive and are not listed. Rule as the data show it: active = normalized growth mostly below about 0.91 (no sharp cut-off); inconclusive = no clear call, values can overlap the other calls; inactive = mostly above about 0.92. Some of the results follow.

Experiment: chemical genetic growth profiling, strain panel (AID 1159580);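 also: tested at 20 µM; growth read once vehicle control cultures reached saturation at 30 °C; 1 = growth at the plate median or of vehicle wells; lower values mean less growth of the strain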
Conditions: growth OD

Measured: normalized growth

C[C@@H]1O[C@@H](O[C@H]2CC[C@]3(C=O)C4CC[C@]5(C)[C@@H](C6=CC(=O)OC6)CC[C@]5(O)C4CC[C@]3(O)C2)[C@H](O)[C@H](O)[C@H]1O (stereo not given in full)
inactive: S. cerevisiae deletion strains, locus YJR066W, strain TOR1, stronger effect = lower value 0.953 | S. cerevisiae deletion strains, locus YJR075W, strain HOC1, stronger effect = lower value 0.989 | S. cerevisiae deletion strains, locus YKL009W, strain mrt4, stronger effect = lower value 1.05 | S. cerevisiae deletion strains, locus YKL068W, stronger effect = lower value 0.991 | S. cerevisiae deletion strains, locus YKL085W, strain MDH1 (second series), stronger effect = lower value 0.999 | S. cerevisiae deletion strains, locus YKL085W, strain MDH1, stronger effect = lower value 0.999 | S. cerevisiae deletion strains, locus YKL160W, strain elf1, stronger effect = lower value 1.01 | S. cerevisiae deletion strains, locus YKL190W, strain CNB1, stronger effect = lower value 0.988 | S. cerevisiae deletion strains, locus YKR001C, strain vps1, stronger effect = lower value 0.995 | S. cerevisiae deletion strains, locus YKR026C, strain gcn3, stronger effect = lower value 0.997 | S. cerevisiae deletion strains, locus YKR091W, strain srl3, stronger effect = lower value 0.997 | S. cerevisiae deletion strains, locus YLL001W, strain dnm1, stronger effect = lower value 1.01 | S. cerevisiae deletion strains, locus YLL026W, stronger effect = lower value 0.995 | S. cerevisiae deletion strains, locus YLL041C, strain sdh2, stronger effect = lower value 1 | S. cerevisiae deletion strains, locus YLR027C, strain aat2, stronger effect = lower value 0.999 | S. cerevisiae deletion strains, locus YLR039C, strain RIC1, stronger effect = lower value 0.977 | S. cerevisiae deletion strains, locus YLR058C, strain SHM2, stronger effect = lower value 0.981 | S. cerevisiae deletion strains, locus YLR102C, strain apc9, stronger effect = lower value 0.997 | S. cerevisiae deletion strains, locus YLR113W, strain HOG1, stronger effect = lower value 0.952 | S. cerevisiae deletion strains, locus YLR221C, strain rsa3, stronger effect = lower value 1.01 | S. cerevisiae deletion strains, locus YLR258W, strain gsy2, stronger effect = lower value 0.991 | S. cerevisiae deletion strains, locus YLR262C, strain YPT6 (second series), stronger effect = lower value 1.01 | S. cerevisiae deletion strains, locus YLR262C, strain YPT6, stronger effect = lower value 0.914 | S. cerevisiae deletion strains, locus YLR268W, strain sec22, stronger effect = lower value 1.01 | S. cerevisiae deletion strains, locus YLR320W, strain mms22, stronger effect = lower value 0.989 | S. cerevisiae deletion strains, locus YLR330W, strain CHS5, stronger effect = lower value 1 | S. cerevisiae deletion strains, locus YLR342W, strain FKS1 (second series), stronger effect = lower value 1.06 | S. cerevisiae deletion strains, locus YLR342W, strain FKS1, stronger effect = lower value 0.999 | S. cerevisiae deletion strains, locus YLR357W, strain rsc2, stronger effect = lower value 0.959 | S. cerevisiae deletion strains, locus YLR370C, strain arc18, stronger effect = lower value 1.01 | S. cerevisiae deletion strains, locus YLR371W, strain rom2, stronger effect = lower value 0.978 | S. cerevisiae deletion strains, locus YLR384C, strain iki3, stronger effect = lower value 0.987 | S. cerevisiae deletion strains, locus YLR418C, strain cdc73, stronger effect = lower value 0.964 | S. cerevisiae deletion strains, locus YML016C, strain PPZ1, stronger effect = lower value 0.995 | S. cerevisiae deletion strains, locus YML032C, strain rad52, stronger effect = lower value 0.991 | S. cerevisiae deletion strains, locus YML120C, strain ndi1, stronger effect = lower value 0.994 | S. cerevisiae deletion strains, locus YML124C, strain tub3, stronger effect = lower value 0.983 | S. cerevisiae deletion strains, locus YMR058W, strain fet3, stronger effect = lower value 1 | S. cerevisiae deletion strains, locus YMR078C, strain ctf18, stronger effect = lower value 0.976 | S. cerevisiae deletion strains, locus YMR125W, strain sto1, stronger effect = lower value 0.969 | S. cerevisiae deletion strains, locus YMR129W, stronger effect = lower value 0.998 | S. cerevisiae deletion strains, locus YMR205C, strain PFK2, stronger effect = lower value 0.954 | S. cerevisiae deletion strains, locus YMR223W, strain ubp8, stronger effect = lower value 0.962 | S. cerevisiae deletion strains, locus YMR231W, strain pep5, stronger effect = lower value 0.998 | S. cerevisiae deletion strains, locus YMR307W, strain GAS1, stronger effect = lower value 0.977 | S. cerevisiae deletion strains, locus YNL067W, strain RPL9B, stronger effect = lower value 0.975 | S. cerevisiae deletion strains, locus YNL071W, strain lat1, stronger effect = lower value 1 | S. cerevisiae deletion strains, locus YNL183C, strain NPR1, stronger effect = lower value 0.965 | S. cerevisiae deletion strains, locus YNL209W, strain ssb2, stronger effect = lower value 1 | S. cerevisiae deletion strains, locus YNL233W, strain BNI4, stronger effect = lower value 0.999 | S. cerevisiae deletion strains, locus YNL248C, strain rpa49, stronger effect = lower value 1.01 | S. cerevisiae deletion strains, locus YNL250W, strain rad50, stronger effect = lower value 0.993 | S. cerevisiae deletion strains, locus YNL271C, strain bni1, stronger effect = lower value 0.985 | S. cerevisiae deletion strains, locus YNL298W, strain CLA4, stronger effect = lower value 1 | S. cerevisiae deletion strains, locus YNL307C, strain MCK1, stronger effect = lower value 0.992 | S. cerevisiae deletion strains, locus YNL322C, strain KRE1 (second series), stronger effect = lower value 1.01 | S. cerevisiae deletion strains, locus YNL322C, strain KRE1, stronger effect = lower value 0.994 | S. cerevisiae deletion strains, locus YNR049C, strain mso1, stronger effect = lower value 1.01 | S. cerevisiae deletion strains, locus YNR052C, strain pop2, stronger effect = lower value 0.998 | S. cerevisiae deletion strains, locus YOL006C, strain TOP1, stronger effect = lower value 1.12 | S. cerevisiae deletion strains, locus YOL012C, strain htz1 0.98 | S. cerevisiae deletion strains, locus YOL147C, strain pex11, stronger effect = lower value 0.998 | S. cerevisiae deletion strains, locus YOR001W, strain rrp6, stronger effect = lower value 1 | S. cerevisiae deletion strains, locus YOR061W, strain CKA2, stronger effect = lower value 0.973 | S. cerevisiae deletion strains, locus YOR069W, strain VPS5, stronger effect = lower value 1 | S. cerevisiae deletion strains, locus YOR070C, strain gyp1, stronger effect = lower value 0.999 | S. cerevisiae deletion strains, locus YOR080W, strain dia2, stronger effect = lower value 0.988 | S. cerevisiae deletion strains, locus YOR083W, strain WHI5, stronger effect = lower value 1.01 | S. cerevisiae deletion strains, locus YOR106W, strain vam3, stronger effect = lower value 0.998 | S. cerevisiae deletion strains, locus YOR136W, strain idh2, stronger effect = lower value 1 | S. cerevisiae deletion strains, locus YOR144C, strain elg1, stronger effect = lower value 0.993 | S. cerevisiae deletion strains, locus YOR184W, strain ser1, stronger effect = lower value 0.975 | S. cerevisiae deletion strains, locus YOR231W, strain MKK1, stronger effect = lower value 0.996 | S. cerevisiae deletion strains, locus YOR265W, strain rbl2, stronger effect = lower value 0.999 | S. cerevisiae deletion strains, locus YOR270C, strain vph1, stronger effect = lower value 1.02 | S. cerevisiae deletion strains, locus YOR290C, strain snf2, stronger effect = lower value 0.994 | S. cerevisiae deletion strains, locus YOR316C, strain cot1, stronger effect = lower value 0.991 | S. cerevisiae deletion strains, locus YPL051W, strain arl3, stronger effect = lower value 1.01 | S. cerevisiae deletion strains, locus YPL055C, strain LGE1, stronger effect = lower value 1 | S. cerevisiae deletion strains, locus YPL078C, strain atp4, stronger effect = lower value 1.02 | S. cerevisiae deletion strains, locus YPL106C, strain sse1, stronger effect = lower value 0.977 | S. cerevisiae deletion strains, locus YPL240C, strain hsp82, stronger effect = lower value 1.01 | S. cerevisiae deletion strains, locus YPL241C, strain CIN2, stronger effect = lower value 0.995 | S. cerevisiae deletion strains, locus YPL256C, strain CLN2, stronger effect = lower value 0.987 | S. cerevisiae deletion strains, locus YPR119W, strain clb2, stronger effect = lower value 1 | S. cerevisiae deletion strains, locus YPR141C, strain kar3, stronger effect = lower value 0.98 | S. cerevisiae deletion strains, locus YPR163C, strain tif3, stronger effect = lower value 0.983 | S. cerevisiae deletion strains, locus YPR167C, strain met16, stronger effect = lower value 1 | S. cerevisiae deletion strains, strain wtn01, stronger effect = lower value 1.03 | S. cerevisiae strains, strain wild type, stronger effect = lower value 0.989
